The values that follow come from PubChem BioAssay (EPA / NIEHS).

Inconclusive results are not listed. The source made the active and inactive calls. The calls were made as follows, unless noted: active = hit-call score of the fitted dose curve at least 0.9, where 1 is the maximum; inactive = score below 0.9.

A short description of assay [1]: CCTE_Mundy_HCI_hNP1_Casp3_7: CCTE's Caspase-Glo 3/7 Assay in human neuroprogenitor cells for Apoptosis, Mundy Lab (AID 2284240). Put shortly:
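Neuroepithelial-lineage stem cells from WA09 embryonic cells were treated with chemicals after 40–44 h of culture. Twenty-four hours later, caspase-3/7 activation was detected luminescently after a 30 min room-temperature reagent step, with DMSO as baseline.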

The nature of assay [2]: CCTE_Mundy_HCI_hNP1_CellTiter: CCTE's Cell Titer-Glo 2 Assay in human neuroprogenitor cells for Viability, Mundy Lab (AID 2284241; active = hit-call score of the fitted dose curve at least 0.9, where 1 is the maximum;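 as to AC50: a hit is a drop in ATP luminescence versus DMSO meaning reduced viability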). Put shortly:
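Measures ATP content in human neural progenitors derived from WA09 embryonic cells. Read-out at 26.5 hours after dosing, with DMSO serving as the negative control and baseline.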
For orientation: ATP-based viability assays read luminescence as a measure of living cells.

Assay [3] in a line: CCTE_Mundy_HCI_Cortical_Synap_Neur_Matur_NeuronCount: CCTE's Synaptogenesis and Neurite Maturation Assay in rat cortical cells for Neuron Count, Mundy Lab (AID 2284242; active = hit-call score of the fitted dose curve at least 0.9, where 1 is the maximum;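 as to AC50: neuron number from Hoechst nuclei and MAP2 staining by high-content imaging; hits reduce neuron count versus DMSO baseline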). The method in brief:
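Imaging-based neuron count in rat cortical cultures after chemical exposure from DIV 7 to DIV 12, with AraC added at DIV 5. Activity is fitted relative to DMSO.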

The nature of assay [4]: IUF_NPC2a_radial_glia_migration_120hr: Leibniz Research Institute for Environmental Medicine (IUF) 120-hour Neural Progenitor Cell Migration Assay for Radial Glia Migration (NPC2a) (AID 2284298). The method in brief:
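Hoechst-stained nuclei imaged at 120 h; algorithm maps sphere core by densest nuclei, sets migration edge at density threshold, gives radial glia migration distance (um) per well vs DMSO. hNPC spheres (0.3 mm), PDL/laminin, DMEM/F12 3:1 + 1% N2.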

Assay [5] can be described thus: IUF_NPC2a_radial_glia_migration_72hr: Leibniz Research Institute for Environmental Medicine (IUF) 72-hour Neural Progenitor Cell Migration Assay for Radial Glia Migration (NPC2a) (AID 2284299). The method in brief: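 Migration out of plated human neural progenitor spheres is scored at 72 h as the distance in um from the sphere core edge to the edge of the migration area. Values are the mean of four manual measurements per well, normalised to DMSO.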

Assay [6] is described as follows: IUF_NPC2b_neuronal_migration_120hr: Leibniz Research Institute for Environmental Medicine (IUF) 120-hour Neural Progenitor Cell Migration Assay for Neuron Migration (NPC2b) (AID 2284300). The method in brief:
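hNPC spheres, PDL/laminin, DMEM:F12 3:1 + 1% N2, 37C/5% CO2; 7 concentrations + solvent control (DMSO ≤0.1%), 5 d exposure, half-feed day 3. Fix 120 h, TUBB3 ICC, HCI: mean neuron migration distance ÷ glia distance.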

A short description of assay [7]: IUF_NPC4_neurite_length_120hr: Leibniz Research Institute for Environmental Medicine (IUF) 120-hour Neuronal Morphology Assay for Neurite Length (NPC4) (AID 2284302). Put shortly: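 Human fetal cortex (GW 16-19) neural progenitor spheres, 0.3 mm, were plated on poly-D-lysine/laminin in N2 differentiation medium and exposed from day 0 for 120 h, half-feeding at day 3. Mean TUBB3+ neurite length (µm) came from skeletonized images, relative to DMSO.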

Assay [8] in a line: IUF_NPC5_oligodendrocyte_differentiation_120hr: Leibniz Research Institute for Environmental Medicine (IUF) 120-hour Oligodendrocyte Differentiation Assay (NPC5) (AID 2284304; active = hit-call score of the fitted dose curve at least 0.9, where 1 is the maximum;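 also: primary human fetal neural progenitor spheres plated to migrate and differentiate; share of O4-positive cells among Hoechst nuclei found by CNN image analysis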). The method in brief: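 hNPC spheres, fetal cortex GW 16-19; PDL/laminin, DMEM:F12 3:1 + 1% N2, 37C/5% CO2; 7 concentrations + solvent control, 5 d exposure, half-change day 3. Readout: %O4+ of Hoechst+ nuclei in migration area, CNN classification; DMSO baseline.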

For `C=C(C)CN(CC)c1c([N+](=O)[O-])cc(C(F)(F)F)cc1[N+](=O)[O-]`, the AC50 – broadly, the concentration giving half of the maximal activity seen – was 77.5 µM (active) in assay [1], 31.5 µM (active) in assay [2] and 8.46 µM (active) in assay [3]. Further, the compound was called inactive in assay [4], in assay [5], in assay [6], in assay [7] and in assay [8].

For `N#CN=C1SCCN1Cc1ccc(Cl)nc1`, the compound was classed as inactive in assay [1], in assay [2], in assay [4], in assay [5], in assay [6] and in assay [7]. For the same compound, the result in assay [8] was inactive.

For `COC(=O)N(C(=O)N1CO[C@@]2(C(=O)OC)Cc3cc(Cl)ccc3C2=N1)c1ccc(OC(F)(F)F)cc1`, the call in assay [1], in assay [2], in assay [4], in assay [5], in assay [6] and in assay [7] was inactive. In addition, the AC50 in assay [8] is 1.99 µM (active).

Regarding `CCN(CC)c1nc(C)cc(OP(=S)(OC)OC)n1`, the AC50 in assay [1] is 75.1 µM (active); in assay [2], 71.4 µM (active); in assay [3], 9.92 µM (active).

As for `CCSC(=O)N1CCCCCC1`, the result in assay [1], in assay [2], in assay [3], in assay [4], in assay [6] and in assay [8] was inactive. In addition, the values for the concentration at half-maximal activity (AC50) in assay [5] and in assay [7] were 8.49 µM (active) and 0.143 µM (active), respectively.

For `COP(=O)(OC)O/C(C)=C/C(=O)N(C)C`, the call in assay [1] and in assay [3] was inactive.

`CC(C)(C)C(=O)C(Oc1ccc(Cl)cc1)n1cncn1` (centres undefined): the call in assay [1], in assay [2], in assay [4], in assay [5], in assay [6] and in assay [7] was inactive. For the same compound, the result in assay [8] was inactive. Also, the AC50 in assay [3] is 11 µM (active).

As to `CS(=O)(=O)c1cc(C(F)(F)F)ccc1C(=O)c1cnoc1C1CC1`, the compound was called inactive in assay [1], in assay [2], in assay [4], in assay [5], in assay [6] and in assay [7]. Moreover, the call in assay [8] was inactive.

With `CO/N=C(/C1=NOCCO1)c1ccccc1Oc1ncnc(Oc2ccccc2Cl)c1F`, the AC50 in assay [1] is 90 µM (active); in assay [3], 1.52 µM (active). The result in assay [4], in assay [5], in assay [6], in assay [7] and in assay [8] was inactive.

In the case of `CCNC(=O)NC(=O)C(C#N)=NOC`, the outcome in assay [1], in assay [2], in assay [4], in assay [5], in assay [6] and in assay [7] was inactive. For the same compound, the compound was called inactive in assay [8].
